Measurements published in PMC4336329 (PLoS ONE, 2015).
Out of some 310,000 compounds screened, about 14,000 (4.5%) showed an effect of 50% or more. Effects have a minus sign here. What follows is part of a selection rich in strong results, with near analogues and random picks from the rest.

Target: human ether-à-go-go-related gene (hERG) potassium channel (human, UniProt Q12809)
Experiment: primary screen, population patch clamp on CHO cells stably expressing hERG; higher = less effect of the substance
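Note: peak tail current of the secondary pulse compared with the same well before compound.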

Chain of human ether-à-go-go-related gene (hERG) potassium channel (Q12809 whole entry, looked up): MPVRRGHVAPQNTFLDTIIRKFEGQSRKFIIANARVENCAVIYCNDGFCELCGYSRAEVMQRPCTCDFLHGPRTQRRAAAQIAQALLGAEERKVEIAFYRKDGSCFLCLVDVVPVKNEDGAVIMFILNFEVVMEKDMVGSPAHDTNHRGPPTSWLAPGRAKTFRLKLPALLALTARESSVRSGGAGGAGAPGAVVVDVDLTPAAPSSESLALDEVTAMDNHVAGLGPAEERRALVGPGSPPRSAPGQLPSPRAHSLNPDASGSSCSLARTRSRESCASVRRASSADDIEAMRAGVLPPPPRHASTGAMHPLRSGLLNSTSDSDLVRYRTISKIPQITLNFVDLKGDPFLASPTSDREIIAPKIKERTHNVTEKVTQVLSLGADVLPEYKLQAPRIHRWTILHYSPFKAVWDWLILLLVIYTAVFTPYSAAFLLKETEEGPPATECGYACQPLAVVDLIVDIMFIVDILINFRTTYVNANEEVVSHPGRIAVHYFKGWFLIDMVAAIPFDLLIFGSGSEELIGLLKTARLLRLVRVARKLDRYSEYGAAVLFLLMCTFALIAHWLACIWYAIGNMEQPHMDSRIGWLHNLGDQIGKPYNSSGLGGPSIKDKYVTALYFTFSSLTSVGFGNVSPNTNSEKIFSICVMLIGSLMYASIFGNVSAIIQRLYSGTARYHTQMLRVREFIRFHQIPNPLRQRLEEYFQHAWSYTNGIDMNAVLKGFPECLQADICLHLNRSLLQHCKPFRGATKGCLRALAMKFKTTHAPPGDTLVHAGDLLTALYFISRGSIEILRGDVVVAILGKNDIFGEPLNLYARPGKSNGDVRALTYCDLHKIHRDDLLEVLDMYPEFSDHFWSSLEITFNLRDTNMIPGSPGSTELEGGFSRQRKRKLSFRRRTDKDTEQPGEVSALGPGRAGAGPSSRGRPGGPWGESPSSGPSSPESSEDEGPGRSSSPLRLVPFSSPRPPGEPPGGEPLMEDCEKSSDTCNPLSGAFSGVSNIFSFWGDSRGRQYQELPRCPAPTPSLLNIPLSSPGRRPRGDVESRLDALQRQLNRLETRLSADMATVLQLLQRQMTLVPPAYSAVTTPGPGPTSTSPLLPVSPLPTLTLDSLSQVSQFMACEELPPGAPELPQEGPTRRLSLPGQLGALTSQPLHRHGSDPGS

Going from `CCOC(=O)c1c(NC(=O)COC(=O)Cc2ccccc2[N+](=O)[O-])sc(C(=O)N(C)C)c1C` to `CCOC(=O)c1c(NC(=O)COC(=O)Cc2c[nH]c3ccccc23)sc(C(=O)N(C)C)c1C`, the “hERG current change (%, negative = inhibition) at 10uM” value rises from -68.9% to -62.5%.

Compared with `CCOC(=O)c1c(NC(=O)COC(=O)CCOc2ccc(OCC)cc2)sc(C(=O)N(C)C)c1C`, `CCOC(=O)c1c(NC(=O)COC(=O)c2ccc([N+](=O)[O-])cc2)sc(C(=O)N(C)C)c1C` is higher in “hERG current change (%, negative = inhibition) at 10uM” value: -8.87% for the first, -8.65% for the second.

Compared with `CCOC(=O)c1c(NC(=O)COC(=O)Cc2n[nH]c(=O)c3ccccc23)sc(C(=O)N(C)C)c1C`, `CCOC(=O)c1c(NC(=O)COC(=O)c2ccccn2)sc(C(=O)N(C)C)c1C` is higher in “hERG current change (%, negative = inhibition) at 10uM” value: -2.24% for the first, 4.44% for the second.

Compared with `CN(Cc1nc2ccccc2[nH]1)Cc1nc(CC2CC2)no1`, `Cc1ccc(OCc2nc3ccccc3[nH]2)cc1` is higher in “hERG current change (%, negative = inhibition) at 10uM” value: -14.5% for the first, -9.02% for the second.

Compared with `CCOc1cc(Br)ccc1S(=O)(=O)N1CCC(C(N)=O)CC1`, `O=C(c1ccc(F)cc1)C1CCN(S(=O)(=O)c2ccccc2)CC1` is lower in “hERG current change (%, negative = inhibition) at 10uM” value: -5.26% for the first, -43.1% for the second.

Going from `O=C1COc2ccc(C(=O)COc3ccc([N+](=O)[O-])cc3)cc2N1` to `COc1ccc(C2C3=C(CC(C)(C)CC3=O)OC(N)=C2[N+](=O)[O-])cc1` (stereo not drawn), the “hERG current change (%, negative = inhibition) at 10uM” value rises from 8.2% to 8.74%.

First: CC(C)Oc1ccc(C(CC(=O)O)NC(=O)c2cccs2)cc1 (stereo not drawn)
Second: Cc1ccc(OCCNC(=O)CNC(=O)c2ccc(C)cc2)cc1
The “hERG current change (%, negative = inhibition) at 10uM” value of the first is lower: -2.74% for the first, 9.37% for the second.

Going from `CC1(C)CC(=O)C2=C(C1)Oc1ncn(CCCn3ccnc3)c(=N)c1C2c1ccccc1` (stereo not drawn) to `COc1ccc(C2C3=C(CC(C)(C)CC3=O)Oc3ncn(CCCn4ccnc4)c(=N)c32)cc1` (stereo not drawn), the “hERG current change (%, negative = inhibition) at 10uM” value rises from -53.3% to -16.6%.

Going from `CC(C)Cn1cnc2c(c1=N)C(c1ccccc1)C1=C(CC(C)(C)CC1=O)O2` (stereo not drawn) to `CC1(C)CC(=O)C2=C(C1)Oc1ncn(CCO)c(=N)c1C2c1ccccc1` (stereo not drawn), the “hERG current change (%, negative = inhibition) at 10uM” value rises from -38.8% to -35.3%.

Compared with `CC1(C)CC(=O)C2=C(C1)Oc1ncn(CCCO)c(=N)c1C2c1ccccc1` (stereo not drawn), `CC1(C)CC(=O)C2=C(C1)Oc1ncn(Cc3ccco3)c(=N)c1C2c1ccccc1` (stereo not drawn) is lower in “hERG current change (%, negative = inhibition) at 10uM” value: -29% for the first, -60.8% for the second.

Going from `COc1ccc(C2C3=C(CC(C)(C)CC3=O)Oc3ncn(CC(C)C)c(=N)c32)cc1` (stereo not drawn) to `COc1ccc(C2C3=C(CC(C)(C)CC3=O)Oc3ncn(Cc4ccco4)c(=N)c32)cc1` (stereo not drawn), the “hERG current change (%, negative = inhibition) at 10uM” value rises from -69.1% to -68.3%.

Compared with `N=c1c2c(ncn1Cc1ccco1)Oc1ccc3ccccc3c1C2c1ccccc1` (stereo not drawn), `COc1ccc(C2C3=C(CC(C)(C)CC3=O)Oc3ncn(Cc4ccccc4)c(=N)c32)cc1` (stereo not drawn) is lower in “hERG current change (%, negative = inhibition) at 10uM” value: -6.08% for the first, -55.5% for the second.

Going from `COc1ccc(C2C3=C(CC(C)(C)CC3=O)Oc3ncn(CCO)c(=N)c32)cc1OC` (stereo not drawn) to `COc1ccc(C2C3=C(CC(C)(C)CC3=O)Oc3ncn4nc(-c5cccnc5)nc4c32)cc1` (stereo not drawn), the “hERG current change (%, negative = inhibition) at 10uM” value rises from -24.5% to -2.59%.

Going from `COc1ccc(C2C(C#N)=C(N)OC3=C2C(=O)CC(C)(C)C3)cc1` (stereo not drawn) to `CCCCCCC1C(C#N)=C(N)OC2=C1C(=O)CC(C)(C)C2` (stereo not drawn), the “hERG current change (%, negative = inhibition) at 10uM” value falls from 12.8% to -0.43%.

Compared with `Cc1onc(-c2c(Cl)cccc2Cl)c1C(=O)O/N=C(\C#N)c1c(Cl)cccc1Cl`, `Cc1ccc(NC(=O)c2ccc(Cl)c(N3C(=O)C=CC3=O)c2)cc1` is lower in “hERG current change (%, negative = inhibition) at 10uM” value: 9.4% for the first, -0.826% for the second.

Going from `COc1cccc(CNC(=O)CCNC(=O)c2ccc(Br)o2)c1` to `COCCNC(=O)Cc1cn(C)c2ccccc12`, the “hERG current change (%, negative = inhibition) at 10uM” value falls from 11.2% to 4.15%.

First: Nc1cc(=O)[nH]c(SCC(=O)Nc2ccccc2Sc2ccc(Cl)cc2)n1
Second: O=C(CCn1nc(-c2ccc(Cl)cc2)ccc1=O)N1CCN(c2ccccc2)CC1
The “hERG current change (%, negative = inhibition) at 10uM” value of the first is higher: 14.5% for the first, -45.9% for the second.

Going from `CCOC(=O)N1CCC(=NNC(=O)c2ccc(O)cc2)CC1` to `Cc1ccc(C(=O)CCC(=O)N2CCN(c3ccc(F)cc3)CC2)cc1`, the “hERG current change (%, negative = inhibition) at 10uM” value falls from 4.27% to -10.1%.

Compared with `COc1ccc(C2C3=C(CC(C)(C)CC3=O)Nc3c2c(=O)[nH]c(=O)n3Cc2ccccc2)cc1` (stereo not drawn), `COc1ccc(SC[C@H](Cc2ccccc2)N2CC[C@@H](C(C)(C)C)CCC2=O)cc1` is higher in “hERG current change (%, negative = inhibition) at 10uM” value: 8.57% for the first, 9.92% for the second.

Compared with `O=C(c1ccc(F)cc1)C1CCN(Cc2cn[nH]c2-c2ccc(F)cc2)CC1`, `COc1ccc(-c2[nH]ncc2CN2CCC(C(=O)c3ccc(F)cc3)CC2)cc1` is lower in “hERG current change (%, negative = inhibition) at 10uM” value: -75.2% for the first, -76.2% for the second.

Compared with `COc1ccc(-c2[nH]ncc2CN2CCC(C(=O)N3CCOCC3)CC2)c(F)c1`, `O=C(C1CCN(Cc2cn[nH]c2-c2ccc(F)cc2F)CC1)N1CCOCC1` is higher in “hERG current change (%, negative = inhibition) at 10uM” value: 5.23% for the first, 8.72% for the second.

First: O=C(c1ccc(F)cc1)C1CCN(Cc2cn[nH]c2-c2ccccc2)CC1
Second: COc1ccc(C(=O)N2CCN(Cc3cn[nH]c3-c3ccc(OC)cc3F)CC2)cc1
The “hERG current change (%, negative = inhibition) at 10uM” value of the first is lower: -78.8% for the first, -38.3% for the second.

First: O=S(=O)(c1ccc2c(c1)CCN2)N1CCOCC1
Second: O=C(COc1ncnc2ccccc12)Nc1ccc(Cl)c(S(=O)(=O)N2CCOCC2)c1
The “hERG current change (%, negative = inhibition) at 10uM” value of the first is higher: -2.2% for the first, -13.5% for the second.

First: O=c1c2cc(N3CCOCC3)ccc2[nH]c(=S)n1Cc1ccco1
Second: O=C(/C=C/c1ccco1)Nc1ccc(CN2CCOCC2)cc1
The “hERG current change (%, negative = inhibition) at 10uM” value of the first is higher: -25.1% for the first, -31.3% for the second.

Going from `Cc1cc(N2CC34C=CC(O3)C(C(=O)O)C4C2=O)no1` (stereo not drawn) to `CCn1c(C)c(C(=O)O)c2cc(OC)ccc21`, the “hERG current change (%, negative = inhibition) at 10uM” value rises from 2.22% to 6.41%.

First: COC(=O)COc1ccc2occ(C(C)=O)c2c1
Second: NC(=O)c1ccccc1OCC(=O)Nc1ccc2c(c1)CCC2
The “hERG current change (%, negative = inhibition) at 10uM” value of the first is lower: -3.74% for the first, 5.27% for the second.

First: O=C(NCC(c1ccco1)N1CCc2ccccc2C1)c1ccccc1Br (stereo not drawn)
Second: O=C(NCC(c1cccs1)N1CCOCC1)c1cc([N+](=O)[O-])ccc1Cl (stereo not drawn)
The “hERG current change (%, negative = inhibition) at 10uM” value of the first is lower: -37.5% for the first, -20.5% for the second.

Going from `Cc1ccccc1OC(C)C(=O)N1CCC(Cc2ccccc2)CC1` (stereo not drawn) to `COc1ccc(SC[C@H](Cc2ccccc2)N2CC[C@@H](O)CCC2=O)cc1`, the “hERG current change (%, negative = inhibition) at 10uM” value rises from -17.5% to -8.62%.

First: COc1ccc(CN2CCC(=O)N([C@H](CO)CC(C)C)CC2)cc1
Second: COc1ccc(CN2CCC(=O)N([C@H](CO)Cc3ccccc3)CC2)cc1
The “hERG current change (%, negative = inhibition) at 10uM” value of the first is lower: -2.62% for the first, -2.16% for the second.

Compared with `CCCN1CCC(=O)N(CCSc2ccc(OC)cc2)CC1`, `CCCN1CCC(=O)N([C@H](CSc2ccc(OC)cc2)CC(C)C)CC1` is lower in “hERG current change (%, negative = inhibition) at 10uM” value: -45.4% for the first, -70.8% for the second.

Going from `COc1ccc(SC[C@H](CC(C)C)N2CCN(C)CCC2=O)cc1` to `COc1ccc(SC[C@H](CC(C)C)N2CCN(CCc3ccccc3)CCC2=O)cc1`, the “hERG current change (%, negative = inhibition) at 10uM” value falls from -36.3% to -71.3%.

Going from `COc1ccc(SC[C@H](Cc2ccccc2)N2CCN(CCc3ccccc3)CCC2=O)cc1` to `CCCN1CCC(=O)N([C@H](CSc2ccc(OC)cc2)Cc2ccccc2)CC1`, the “hERG current change (%, negative = inhibition) at 10uM” value rises from -74.6% to -70.5%.

First: COc1ccc(SC[C@H](Cc2ccccc2)N2CC[C@@H](C)CCC2=O)cc1
Second: COc1ccc(SC[C@H](Cc2ccccc2)N2CCN(C)CCC2=O)cc1
The “hERG current change (%, negative = inhibition) at 10uM” value of the first is higher: -20.1% for the first, -52.2% for the second.

Compared with `O=C(CN1CCN(c2cccc(C(F)(F)F)c2)CC1)N(C1CC1)C1CCS(=O)(=O)C1` (stereo not drawn), `Cc1c(C(=O)N2CCN(c3ccccc3)CC2)sc2nc3n(c(=O)c12)CCC3` is higher in “hERG current change (%, negative = inhibition) at 10uM” value: -29.2% for the first, 6.84% for the second.

Compared with `O=[N+]([O-])c1cccnc1N1CCCCC1`, `CN1C(=O)CC(N2CCN(c3ccccn3)CC2)C1=O` (stereo not drawn) is lower in “hERG current change (%, negative = inhibition) at 10uM” value: 5.7% for the first, 1.46% for the second.

First: COc1ccc(-c2nnnn2C)cc1S(=O)(=O)NCCc1ccccc1
Second: Cc1ccc(S(=O)(=O)Oc2ccc(/C=C3\N=C(c4cccc(C)c4)OC3=O)cc2)cc1
The “hERG current change (%, negative = inhibition) at 10uM” value of the first is lower: -2.23% for the first, 1.5% for the second.

Going from `CCc1c(C)sc(NC(=O)Cc2ccccc2OC)c1C(=O)N1CCOCC1` to `O=C(CCn1nc(-c2ccc(Cl)cc2)ccc1=O)N1CCOCC1`, the “hERG current change (%, negative = inhibition) at 10uM” value falls from -16.4% to -36.9%.

First: Cc1cc(N)n2nc(-c3ccc(C(C)(C)C)cc3)cc2n1
Second: O=C(O)c1ccc2cc(-c3ccccc3)[nH]c2c1
The “hERG current change (%, negative = inhibition) at 10uM” value of the first is higher: 8.26% for the first, -30.8% for the second.

First: CN(CCOc1ccccc1)C(=O)c1ccc(OC2CCN(C(=O)C3CC3)CC2)cc1
Second: O=C(CCC(=O)N1CCN(c2ccc(F)cc2)CC1)c1ccccc1
The “hERG current change (%, negative = inhibition) at 10uM” value of the first is lower: -25.7% for the first, -12.7% for the second.

Going from `COc1ccc(NC(=O)CCC(=O)Nc2nnc(CC(C)C)s2)cc1Cl` to `Cc1nn(CCCC(=O)NCc2ccc(Cl)cc2)c(C)c1[N+](=O)[O-]`, the “hERG current change (%, negative = inhibition) at 10uM” value falls from 20% to -41.9%.

Compared with `CN1CCC(=O)N([C@H](CO)Cc2ccccc2)CC1`, `O=C(CSc1ccccc1)N1CCN(c2ccccn2)CC1` is lower in “hERG current change (%, negative = inhibition) at 10uM” value: 12% for the first, -24.6% for the second.

Going from `Nc1cc(C(=O)N2CCCC2)cc(C(=O)N2CCCC2)c1` to `O=C(O)CCC(=O)N1CCN(c2ccccn2)CC1`, the “hERG current change (%, negative = inhibition) at 10uM” value falls from 11.9% to 9.16%.

Going from `C=CCN1C(=O)C(Cc2ccc(OC)cc2)S/C1=N\N=C\c1cccs1` (stereo not drawn) to `O=C1CC(N2CCN(c3ccccn3)CC2)C(=O)N1c1ccc(F)cc1` (stereo not drawn), the “hERG current change (%, negative = inhibition) at 10uM” value rises from 13.1% to 14.7%.

First: O=C(CC(c1ccccc1)c1ccccc1)N1CCN(c2ccccn2)CC1
Second: O=C1CC(N2CCN(c3ccccn3)CC2)C(=O)N1CC(c1ccccc1)c1ccccc1 (stereo not drawn)
The “hERG current change (%, negative = inhibition) at 10uM” value of the first is higher: -53.4% for the first, -64% for the second.

Compared with `O=C(CCn1nc(-c2ccc(Cl)cc2)ccc1=O)N1CCN(c2ccc(F)cc2)CC1`, `O=C(CCC(=O)N1CCN(c2ccc(F)cc2)CC1)c1ccc(F)cc1` is lower in “hERG current change (%, negative = inhibition) at 10uM” value: -52.9% for the first, -69.4% for the second.
